Assay outcomes (PubChem)
FadD28 binding – blocks FadD28 binding to the bisubstrate probe. AID 588549. 360,000 compounds, 0.22% hits. inhibition, % at 12.5 µM. fluorescence polarization; in the data active = inhibition above about 8.5%, passing the limit was not always enough; inconclusive = no clear call, values can overlap the other calls
PrPC surface inh – reduces human prion protein on the cell surface; inhibition, % at 13.8 µM; cell surface PrPC, TR-FRET read-out; AID 720596; P04156; 370,000 compounds, 0.43% hits; in the data active = inhibition above about 24%; also: 0% = median of the test wells and 100% = reference compound wells
Vc quorum ag – inducers of Vibrio cholerae quorum light production without autoinducers. V. cholerae BH1578 lux reporter, luminescence, 6 h. activation, % at 18.7 µM. 350,000 compounds, 0.16% hits; in the data active = activation mostly above about 9.7%, no sharp cut-off; inconclusive = no clear call, values can overlap the other calls; inactive = mostly below about 3.7%
SSB-PriA inh – K. pneumoniae PriA-SSBct interaction inhibition | AID 1272365 | AlphaScreen SSBct-PriA binding, biotinylated peptide | inhibition, % at 33 µM | 430,000 compounds, 0.6% hits; in the data active = inhibition mostly above about 37%, no sharp cut-off; inactive = mostly below about 20%;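 also: plate controls were negative control peptide for no effect and reference peptide for full effect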
PrP 5UTR inh – inhibition of PrP 5' UTR reporter expression. cell-based PrP 5' UTR mRNA reporter, plate reader. inhibition, % (concentration not given with the values). 340,000 compounds, 0.35% hits. AID 488862; in the data active = inhibition above about 52%; also: 0 = median of the neutral control wells
PrP 5UTR single – prion 5' UTR mRNA inhibition, cherry-pick retest; AID 504592; cell-based prion protein 5' UTR reporter, plate reader; 1,100 compounds, 48% hits; shares compounds with PrP 5UTR inh; inhibition, % at 2.5 µM; in the data active = inhibition above about 54%; inconclusive = no clear call, values can overlap the other calls
Starred values were filed as active, the others as inactive; i = inactive; u = inconclusive; x = no result shown. An excerpt weighted towards active compounds, which were near 1.4% of everything screened.

SMILES	FadD28 binding	PrPC surface inh	Vc quorum ag	SSB-PriA inh	PrP 5UTR inh	PrP 5UTR single
COc1cc(OC)c(C=NN2CCN(c3ccccc3OC)CC2)c(OC)c1	x	x	x	8	x	x
Cc1ccc(-c2cc(-c3nnc(SCC(=O)NCC(C)C)n3N)c3ccccc3n2)cc1	-5	-11	i	-1	-7	x
Cc1nc(SCC(=O)Nc2nccs2)c(C#N)c(C)c1C	-2	-3	0	-2	71*	69*
COc1ccc(-n2ncc3c(N(C)C4CCCCC4)ncnc32)cc1	-1	12	0	0	78*	66*
COc1ccc(C(=O)NCc2nnc(SC)n2Cc2ccccc2)cc1	-1	5	1	5	54*	8
Cc1cccc(-n2ncc3c(N(C)C4CCCCC4)ncnc32)c1	-4	2	0	-48	78*	69*
OCCN1CCN(c2nc(Nc3cccc(Cl)c3)c3cnn(-c4ccccc4)c3n2)CC1	x	x	x	-14	x	x
CCOc1ccc(C(=O)NC(=S)Nc2cccc(S(=O)(=O)NC3=NCCC3)c2)cc1	-1	8	i	-12	54*	u
CC1CCc2nc(NC(=O)c3ccco3)sc2C1 (stereo unspecified)	-4	1	0	14	57*	54*
Cc1nc(C)c(C(=O)Nc2cnn([C@H]3CCOC3)c2)s1	x	x	x	-13	x	x
O=S(=O)(NC1CCN(c2nccs2)C1)c1cccnc1 (stereo unspecified)	x	x	x	-14	x	x
O=C(O)c1cc(S(=O)(=O)N2CCOCC2)c(Sc2ccccn2)cc1Sc1ccccn1	1	-3	i	21	69*	16
COc1ccc(/C=C2\SC(=O)N(CCCC(=O)Nc3cc(Cl)ccc3C(=O)O)C2=O)cc1	-7	-6	x	5	92*	83*
COc1cc2c(c(OC)c1OC)-c1ccc(SC)c(=O)cc1C(NC(=O)c1ccccc1)CC2 (stereo unspecified)	0	-3	i	-2	56*	83*
COC(=O)c1cc(C(=O)N2CCN(c3cccc(Cl)c3)CC2)cc([N+](=O)[O-])c1	-1	-5	0	26	62*	87*
CN(C)c1cccc(C(=O)NCCn2ccc(-c3cccs3)n2)c1	x	x	x	12	x	x
COC(=O)CC/C(C)=N\Nc1ccc([N+](=O)[O-])cc1[N+](=O)[O-]	-2	-14	0	x	10	x
CCS(=O)(=O)c1cccc(C(=O)Nc2nnc(-c3ccc(F)cc3)o2)c1	x	x	x	4	x	x
Cc1cc(NC(=O)[C@H]2CCCN(S(=O)(=O)c3ccc(Cl)s3)C2)n(C(C)C)n1	x	x	x	-9	x	x
Cc1cccc(CC(=O)NC[C@](C)(O)C2CC2)c1	x	x	x	-12	x	x
Cc1ccccc1-c1nc(-c2ccccn2)no1	-1	5	0	-9	70*	u
COc1cc(C2C3=C(Nc4ncnn42)c2ccccc2CC3)cc(OC)c1OC (stereo unspecified)	-1	-7	0	-10	62*	86*
C[C@H](CO)N1C[C@H](C)[C@@H](CN(C)C(=O)Nc2ccccc2)Oc2c(NC(=O)c3ccncc3)cccc2C1=O	-1	-4	i	-1	62*	-25
O=C(c1cc2n(n1)C(C(F)(F)F)CC(c1ccco1)N2)N1CCc2ccccc2C1 (stereo unspecified)	1	-1	-2	9	64*	-17
Cc1nnc(SCC(=O)Nc2cc(-c3cc(C)c(C)cc3C)nn2-c2ccccc2)s1	-5	-1	0	-3	59*	-9
SMILES	FadD28 binding	PrPC surface inh	Vc quorum ag	SSB-PriA inh	PrP 5UTR inh	PrP 5UTR single
Cc1cccc(C(=O)NCN2CCN(c3ccccc3C#N)CC2)c1	-1	6	-1	-9	82*	-38
COc1ccc(OC)c(C2C3=C(COC3=O)Nc3cc4c(cc32)OCO4)c1 (stereo unspecified)	-1	13	-5	-3	58*	90*
COc1ccccc1-c1nnc2sc(-c3cc4ccccc4o3)nn12	-5	-1	-1	-12	54*	64*
CCOC(=O)c1cnc(-n2nc(C)cc2C)[nH]c1=O	-2	-3	i	13	3	x
O=C(Nc1cnn(C2CCOCC2)c1)c1cc(=O)[nH]c2ccccc12	x	x	x	-1	x	x
Cn1c(SCC(=O)NCc2cccnc2)nnc1-c1sc2ccccc2c1Cl	x	x	x	11	x	x
Cc1ccoc1C(=O)Nc1ccc(CC(=O)O)cc1	1	-5	0	-8	64*	53*
COc1cn(C)c(C(=O)Nc2ccc(C(C)C)cc2)cc1=O	x	x	x	-9	x	x
CC(C)Oc1ccc(C(O)=C2C(=O)C(=O)N(Cc3cccnc3)C2c2ccco2)cc1 (stereo unspecified)	x	x	x	-2	x	x
CC(C)(C)[C@H]1COC(=O)CCCC/C=C\C[C@H](CC(=O)NCCO)C(=O)N1	-2	2	0	-12	58*	u
O=C(COc1ccccc1)Nc1nnc(S(=O)(=O)N2CCCCC2)s1	-4	0	-1	-15	-20	x
CCOC(=O)NC(=O)/C(C#N)=N/Nc1c(F)cccc1F	-2	2	i	x	61*	30
Cc1ccc(NC(=O)CCc2ccccc2F)cc1N1CCCCC1=O	x	x	x	-18	x	x
CCOc1ccc(NC(=O)c2cc3c(C)nc4ccccc4c3o2)cc1	1	10	0	-14	62*	14
Cc1ccc(CNC(=O)c2c(-c3ccccc3Cl)noc2C)cc1	0	-4	-1	6	13	x
CCOc1ccc(NC(=O)c2ccc([N+](=O)[O-])s2)c([N+](=O)[O-])c1	x	x	x	-8	x	x
CCCN1C(=O)/C(=C/C=C2\N(CC)c3ccccc3C2(C)C)SC1=S	-2	1	0	5	-14	x
CS(=O)(=O)[C@H]1CCN(S(=O)(=O)c2cccs2)C1	x	x	x	-16	x	x
CCOc1ccc2nc(Nc3nc4cc(OC)c(OC)cc4s3)sc2c1	x	x	x	11	x	x
Oc1ccccc1-c1n[nH]c(-c2ccccc2O)n1	-1	-4	-1	-9	69*	-40
CC(=O)c1ccc(NC(=O)CNc2cc(S(=O)(=O)N3CCOCC3)ccc2N2CCCC2)cc1	0	-3	i	-7	-92	x
CC(=NNC(=O)c1ccccc1Cl)c1c(O)n(C2CCCCC2)c(=O)[nH]c1=O	x	x	x	-7	x	x
COc1ccc(-c2nc(-c3ccccn3)no2)cc1	-1	-9	-1	-13	91*	91*
CC(=NNS(C)(=O)=O)c1ccc(C)cc1	x	x	x	-29	x	x
O=c1[nH]c(=S)n(C2CCCCC2)c(O)c1C=NN1CCOCC1	x	x	x	-8	x	x
CC(C)c1ccccc1NC(=S)N1CCN(S(=O)(=O)c2cccs2)CC1	-3	-3	0	-5	87*	-7
COC(C(=O)C(O)C(C)O)C1Cc2cc3cc(OC4CC(OC5CC(O)C(O)C(C)O5)C(O)C(C)O4)c(C)c(O)c3c(O)c2C(=O)C1OC1CC(OC2CC(OC3CC(O)C(OC)C(C)O3)C(O)C(C)O2)C(O)C(C)O1 (stereo unspecified)	1	0	-6	-16	70*	71*
Brc1cccc2sc(N3CCOCC3)nc12	x	x	x	-18	x	x
